In the library only some 9.3% were active in any assay of this set; here they are far more common.
HCMV antiviral: blocks human cytomegalovirus replication; HFF cells, HCMV-luciferase reporter, 72 h; stronger effect = lower value; activity change, negative = inhibition, % at 57.5 µM; actives 4.5% (n = 410,000); AID 1259415; in the data active = activity change below about -60%; inconclusive = no clear call, values can overlap the other calls; inactive = above about -39%
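Inhibition of viral replication was scored as loss of reporter luminescence in HFFs infected with HCMV-luciferase (MOI 1 PFU/cell) for 72 h; compounds tested at 2 doses, normalized to buffer and Salinomycin controls.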
FMDV antiviral: foot and mouth disease virus antiviral activity; FMDV antiviral cell-based qHTS; Potency, µM (titrated, usually from 57.9 µM), without a hit: top-dose activity change, negative = inhibition, actives largely listed as inhibitors; actives 1.2% (n = 410,000); AID 1159524; calls by dose curve; tested in HEK293T cells; note: read-out not given here; potency is the fitted concentration of half-maximal effect; nearly all actives have a fitted effect of over 45% in size
VACV mCherry inh: inhibitors of vaccinia virus infection (mCherry reporter signal); Vaccinia virus mCherry reporter infection, fluorescence; Potency, µM (top dose mostly 36.5 µM), for inactives: at the highest dose activity change, negative = inhibition, hits mostly inhibitors; actives 0.63% (n = 310,000); AID 720579; calls by dose curve; tested in A549 cells; note: potency is the fitted concentration of half-maximal effect; nearly all actives have a fitted effect of over 35% in size
HCV inhibitor: HCV inhibition; Huh7.5.1 HCVcc-Cre infection, luciferase reporter, 44 h; Potency, µM (highest dose often 41.8 µM), for inactives: at the highest dose activity change, negative = inhibition, actives largely listed as inhibitors; actives 3.4% (n = 340,000); AID 651820; note: potency is the fitted concentration of half-maximal effect
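Seed cells (1,000/well) for 4 h; treat with compound and infect with HCVcc-Cre, moi about 0.5. Incubate 44 h, then detect luciferase activity.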
Sm TGR block: S. mansoni TGR enzyme inhibition. Potency, µM (doses to about 114 µM), for inactives: top-dose activity change, negative = inhibition, usual class: inhibitors. Q962Y6. purified TGR, DTNB reduction, TNB absorbance 405 nm. actives 3% (n = 360,000); note: potency is the fitted concentration of half-maximal effect; nearly all actives have a fitted effect of over 60% in size
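TGR 20 nM + NADPH 100 uM (dispensed conc.), cpd preinc 15 min RT; start with NADPH (500 uM addition) then DTNB (15 mM addition). Kinetic TNB absorbance, 405 nm filter. Four-parameter Hill fit across titration.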
VACV Venus inh: vaccinia inhibition (Venus reporter). actives 0.46% (n = 330,000). Potency, µM (highest dose often 36.5 µM), without a hit: at the highest dose activity change, negative = inhibition, actives largely listed as inhibitors. Vaccinia virus Venus reporter expression, fluorescence. AID 720580; calls by dose curve; tested in A549 cells; note: potency is the fitted concentration of half-maximal effect; nearly all actives have a fitted effect of over 30% in size
* marks the source's active call; other numbers are inactive results; i = inactive; u = inconclusive; x = no result shown; [ ] = dose if it differs, or a comment. Unless noted, calls come from the whole dose curve; as a rule, active = well fitted curve in the direction sought with a large enough effect; inconclusive = small, poorly fitted or top-dose-only effect, or another doubt; inactive = no such curve, though single readings can be large; an effect the other way counts as inactive or inconclusive. % is set by controls: 0 for no effect and ±100 for the full control effect.

SMILES | HCMV antiviral | FMDV antiviral | VACV mCherry inh | HCV inhibitor | Sm TGR block | VACV Venus inh
CCC1CN(S(=O)(=O)c2cc(-c3cc(C)no3)ccc2OC)c2cc(Cl)ccc2O1 (configuration not stated) | -26 | 21% | i | x | 10% | -15%
O=c1[nH]c2c(cc1CNCCN1CCOCC1)c(-c1cccc(F)c1)nn2-c1ccccc1 | x | x | x | x | 0% | x
Cc1ccc(C(=O)C2=C(O)C(=O)N(Cc3ccco3)C2c2cccc(Br)c2)o1 (configuration not stated) | -27 | 28% | -11% | 3% | 11µM* | 0%
COc1ccc2ccccc2c1CN1CCN(C(=O)c2ccco2)CC1 | 13 | u | -6% | u | -20% | -8%
Cc1cc(OCCn2cc(C(=O)c3ccco3)c3ccccc32)ccc1Cl | -4 | -16% | 3% | x | 11% | -8%
COc1ccc(Br)cc1CN1CCCC(C(=O)N2CCCCC2)C1 (configuration not stated) | -29 | -20% | x | -16% | -10% | x
Cc1cc(N/N=C/c2ccccc2F)nc(NCc2ccccc2)n1 | 1 | -10% | -2% | u | 15% | -17%
CCCc1c(C(=O)N/N=C(\CC)c2ccccc2)nnn1-c1nonc1N | -63* | -16% | -8% | x | x | -3%
Cc1ccc(C)c(/C(O)=C2\C(=O)C(=O)N(CCCN3CCOCC3)C2c2cccnc2)c1 (configuration not stated) | 12 | -8% | -12% | 6% | 28µM* | -2%
COc1ccccc1C(=O)N/N=C(\C)c1cccnc1 | 21 | 24% | i | -12% | x | -7%
COc1cc(CNC(=O)c2ccc3c(c2)c(C)c(C)n3Cc2cccc(C)c2)cc(OC)c1OC | -87* | 0% | -25% | x | -8% | -4%
COc1ccc2oc(=N)c(C(=O)Nc3ccc(C)cc3)cc2c1 | 47 | 29% | x | -9% | -3% | x
COC(=O)CCCC1=CC2=C(c3ccccc3)C(=O)C(C)(OC(=O)C3CCCC3)C(=O)C2=CN1CCc1c[nH]c2ccccc12 (configuration not stated) | 3 | 4% | -4% | u | 8.9µM* | 0%
C=C(C)C(=O)Nc1cccc(C2=NOC3(C2)C[C@H](C(N)=O)N(C(=O)/C=C/C)C3)c1 (some centres not stated) | 33 | -14% | i | 11% | -11% | -11%
COc1ccc(-c2nn(-c3ccccc3)cc2CNCCN2CCOC2=O)c(F)c1 | -17 | 1% | -29% | 5% | 0%[57.1 µM] | -7%
CCOC(=O)N1CCN(Cc2nc3cc(NC(=O)c4ccc(F)cc4)ccc3n2C(C)C)CC1 | -85* | u | -26%[7.34 µM] | x | -3% | -18%[7.34 µM]
CN(C)c1ccc(/C=N/NC(=O)c2ccccc2O)o1 | 114 | 29% | -18% | -2% | 22µM* | -5%
COCC(C)n1c(SCc2cc(=O)n3cc(C)ccc3n2)nc2ccccc2c1=O (configuration not stated) | -61* | -29% | -10% | u | 6% | 4%
COC(=O)c1ccc(Cn2nc(C)cc2C)cc1 | 1 | 36% | i | 27% | -9% | -14%
Cc1cccc(-c2cc3nc4c(c(N5CCCC(O)C5)n3n2)CCC4)c1 (configuration not stated) | -26 | x | -24% | 7.1µM* | 31% | -24%
CCCCOC(=O)Sc1nc2ccccc2o1 | -9 | 18% | x | 2% | -23% | x
COc1cccc(CNC(=O)CCC2CCCN(C3CCOCC3)C2)c1 (configuration not stated) | x | -11% | 6% | 8% | 4.5µM* | 4%
CCn1cc(C(=O)NCCCN2CCCC(C)C2)c(=O)c2cc(S(=O)(=O)N3CCc4ccccc4C3)ccc21 (configuration not stated) | -74* | -16% | -19% | 11µM* | -3% | u
CC(C)(C)N(Cc1ccccc1)C(=O)CN1C(=O)NC2(CCCCCC2)C1=O | -61* | -25% | x | 1% | 1% | x
COC(=O)C(NNc1ccccc1)(NC(=O)c1ccc(F)cc1)C(F)(F)F (configuration not stated) | -37 | -20% | x | -16% | -17% | x
SMILES | HCMV antiviral | FMDV antiviral | VACV mCherry inh | HCV inhibitor | Sm TGR block | VACV Venus inh
COc1cc(-c2nnc(SCc3c(F)cccc3Cl)o2)cc(OC)c1OC | x | -11% | x | 35µM* | 7% | -28%
O=C(NN=Cc1ccccc1O)C(O)(c1ccccc1)c1ccccc1 | 2 | 2% | i | u | x | -13%
CCOC(=O)CCNC(=O)CCc1nnc(CCCc2ccccc2)o1 | 34 | 37% | -19% | -7% | -5% | -14%
COc1cc(Nc2ncc3c(n2)CCN(C(=O)Nc2ccc(C(C)C)cc2)C3)cc(OC)c1OC | u | -19% | -10% | x | x | -22%
COc1ccc(-c2csc(C(C)(O)c3ccc(F)c(F)c3)n2)cc1 (configuration not stated) | -63* | -28% | i | x | x | u
CCOc1cc(/C=N/NC(=O)C2CC2)ccc1OC(C)C | -27 | 17% | i | 1% | 5% | -6%
Cc1cccc(NC(=O)Nc2ccc(Oc3c(F)c(F)c(F)c(F)c3F)cc2)c1 | 8 | x | i | 29% | -22% | -7%
O=C(NCc1cccc(Cl)c1)c1ccc(-c2csnn2)cc1 | 21 | -2% | i | -8% | -6% | -29%
Oc1ccc2ccccc2c1C=Nc1ccccc1-c1nc2ccccc2[nH]1 | 11 | 6% | u | 11µM* | u | -17%
Cc1oc(-c2ccccc2F)nc1CS(=O)(=O)CC(=O)NC1CCCC1 | 26 | 0% | i | -25% | 40µM* | -9%
COc1ccc(N(CC(=O)N2CCN(c3ccc(Cl)cc3)CC2)S(=O)(=O)c2c(C)noc2C)cc1 | -21 | u | x | 11µM* | 1% | x
O=C(O)/C=C/C(=O)Nc1ccccc1-c1ccccc1NC(=O)/C=C/C(=O)O | -15 | -4% | -18% | 26% | 8.9µM* | -3%
CCOC(=O)COc1ccc(Br)cc1/C=C1\SC(N)=NC1=O | 20 | -19% | x | 12% | -17% | x
COc1ccc(N2C(=O)C(OC(C)=O)C2c2ccc(C)cc2)cc1 (configuration not stated) | -64* | 9% | -11% | 12% | -1% | -6%
NC(N)=NC(N)=Nc1ccc2ccccc2c1 | -69* | -7% | x | u | -1% | x
N#CC1=C(SCC(=O)c2ccc(Br)cc2)NC2=C(C(=O)CCC2)C1c1ccco1 (configuration not stated) | -25 | u | u | 4.5µM* | -18% | u
O=C(Nc1cccc(NC(=O)c2ccccc2Cl)c1)c1cccs1 | -81* | 0% | -3% | u | -2% | -10%

Bioassay records: PubChem, National Center for Advancing Translational Sciences (NCATS)
